Source: the supplement of paper PMC12636033
± gives the standard deviation of the averaged measurements. Over roughly 33,000 sequences, “E-score (rank enrichment, -0.5 to 0.5)” has its median near -0.0043; the highest 2% begin near 0.24. What follows is part of a selection rich in the highest values, with near analogues and random picks from the rest.

Tested on: 2Sp-muMax20 (muMax20 with two 2,6-bis(methyl)pyridine Cys staples)
Test: PBM 8-mer E-score (E-score (rank enrichment, -0.5 to 0.5)); higher = stronger preferential binding
Description: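 Protein binding microarray (universal PBM chip covering all 10-mers in fixed probe flanks) with chemically synthesized human Max(13-93) bHLH-LZ analogs (not full-length Max) bearing noncanonical residues (hArg, Tha, Aib, Nle at 65) and aromatic Cys staples. Read-out per 8-mer (and its reverse complement): E-score (rank-based enrichment, -0.5 to 0.5) and Z-score of median probe intensity.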

Row | Sequence | PBM 8-mer E-score
1 | ACCCCTAG | 0.0238 ± 0.027
2 | ACATACAC | 0.0759 ± 0.032
3 | CTCCCCCA | -0.103 ± 0.12
4 | AGCACATC | 0.0563 ± 0.062
5 | AACTTGTA | 0.0176 ± 0.02
6 | CCAGTATC | -0.0909 ± 0.022
7 | CCATTTCG | -0.131 ± 0.16
8 | GTGACTAA | 0.0929 ± 0.037
9 | AAGCTGAA | 0.104 ± 0.047
10 | GGCAACGA | -0.123 ± 0.0029
11 | TCACCCAA | 0.143 ± 0.0019
12 | CACGCGGG | 0.187 ± 0.091
13 | GGGGGAAA | -0.0158 ± 0.089
14 | AAGGCTAA | 0.0957 ± 0.095
15 | ACATTCGG | -0.0311 ± 0.13
16 | AACCCAAA | 0.0422 ± 0.03
17 | GGAGGGAA | -0.0234 ± 0.062
18 | TACATAAA | 0.229 ± 0.018
19 | TGCGCGCA | 0.1734 ± 0.0016
20 | CTTAAATA | 0.139 ± 0.098
21 | AACATGTT | 0.304 ± 0.043
22 | CGGTGATC | -0.15 ± 0.0077
23 | CGCTACCA | -0.1194 ± 0.00063
24 | GCCGCCCA | -0.111 ± 0.053
25 | GCTGACCA | -0.0567 ± 0.026

Row | Sequence | PBM 8-mer E-score
26 | CGGCGGCA | -0.192 ± 0.016
27 | AGCACGTC | -0.0658 ± 0.05
28 | AAGCCATT | -0.0452 ± 0.016
29 | GAGTCTAC | -0.125 ± 0.044
30 | AGTAGGAG | -0.0281 ± 0.053
31 | GTAACAAC | 0.00768 ± 0.059
32 | AGCCGTTA | -0.114 ± 0.018
33 | CCGCCGCC | -0.00332 ± 0.019
34 | ACATACGA | 0.237 ± 0.049
35 | GACGTGTA | -0.0461 ± 0.043
36 | ATAATCAA | 0.0608 ± 0.095
37 | GAGCTGAA | 0.0148 ± 0.13
38 | AAGGATAT | 0.0821 ± 0.052
39 | AGACCGCG | 0.0661 ± 0.0043
40 | ACCGCATG | 0.132 ± 0.074
41 | GTCAACTA | 0.0356 ± 0.0025
42 | ATACTAGA | 0.26 ± 0.055
43 | CCATCCCG | -0.00777 ± 0.0093
44 | AATACGCA | 0.286 ± 0.0084
45 | TATACAAA | 0.256 ± 0.065
46 | ACAATAAT | 0.275 ± 0.043
47 | AGCATTAA | 0.209 ± 0.0096
48 | ACGCTTTC | -0.00481 ± 0.013
49 | GACTAGCC | -0.0736 ± 0.047
50 | CGGCCAGC | -0.103 ± 0.0057

Row | Sequence | PBM 8-mer E-score
51 | ACTGAACG | -0.181 ± 0.086
52 | AAATATTC | 0.249 ± 0.043
53 | CGGCATGC | 0.154 ± 0.053
54 | ATATGACA | 0.25 ± 0.012
55 | CCACACTC | 0.00608 ± 0.081
56 | ATTCGACA | -0.0611 ± 0.091
57 | AAAAGAAA | 0.0569 ± 0.052
58 | AGTATAAG | 0.273 ± 0.061
59 | GCCGTTCC | -0.21 ± 0.089
60 | ACCACGCA | 0.0893 ± 0.0056
61 | AAATATGG | 0.18 ± 0.0044
62 | AACGCGGC | -0.0876 ± 0.028
63 | TAAGATAA | 0.0454 ± 0.027
64 | ATACTAAC | 0.245 ± 0.041
65 | CCAAACTA | 0.241 ± 0.0054
66 | CTAACCAA | -0.0414 ± 0.074
67 | GTATTCTA | 0.134 ± 0.021
68 | ACATGGGA | 0.162 ± 0.035
69 | CAATATGG | 0.244 ± 0.044
70 | ACTGACTA | -0.00544 ± 0.014
71 | AGTGAATA | -0.07056 ± 0.00064
72 | GAATATAA | 0.215 ± 0.056
73 | AGATAAAC | 0.00083 ± 0.061
74 | ACCAATAG | -0.0592 ± 0.066
75 | AAAAATAG | 0.122 ± 0.058

Row | Sequence | PBM 8-mer E-score
76 | CACGCGTC | 0.2622 ± 0.0015
77 | ATATTCAG | 0.126 ± 0.074
78 | AGAAGTGC | -0.15 ± 0.01
79 | ATTAATCA | 0.259 ± 0.059
80 | CACCGCGG | -0.121 ± 0.021
81 | CCAATTGC | 0.108 ± 0.012
82 | GACTTTGA | 0.147 ± 0.062
83 | AACCTCTG | -0.064 ± 0.059
84 | AGCATACG | 0.02 ± 0.039
85 | AACAATTG | 0.0804 ± 0.12
86 | TGCTGCAA | 0.0638 ± 0.096
87 | GCAGCGAA | -0.157 ± 0.066
88 | GTCGCGAC | 0.314 ± 0.014
89 | TGTGCAAA | -0.0258 ± 0.033
90 | ATTCGAGA | 0.239 ± 0.052
91 | GCTAAACA | -0.106 ± 0.062
92 | GTAGTTGA | 0.116 ± 0.0092
93 | GATCCGAC | -0.198 ± 0.026
94 | CAATATGC | 0.128 ± 0.021
95 | GTATTGGA | 0.0561 ± 0.061
96 | AAAATAGC | -0.0165 ± 0.011
97 | ACACGCGG | 0.181 ± 0.012
98 | CATATATC | 0.232 ± 0.0054
99 | CGCTCCTA | -0.177 ± 0.024
100 | GGTATACA | 0.145 ± 0.029

Row | Sequence | PBM 8-mer E-score
101 | ACAATTGG | 0.0427 ± 0.02
102 | GCCACTTA | 0.0747 ± 0.039
103 | TAACTATA | 0.255 ± 0.07
104 | CCACGTCC | -0.117 ± 0.06
105 | CCGCCCCA | 0.344 ± 0.054
106 | CAAGCGCC | -0.113 ± 0.064
107 | CGCGCAGC | -0.126 ± 0.023
108 | CCGGCAGG | -0.199 ± 0.041
109 | ACATAGAC | 0.115 ± 0.034
110 | AGCTTATA | 0.249 ± 0.15
111 | CCAGACCC | -0.142 ± 0.016
112 | ACAAGTCA | 0.0779 ± 0.031
113 | GGCCCAAA | -0.117 ± 0.027
114 | GGGATCGA | 0.0419 ± 0.04
115 | AACGGCCA | -0.0961 ± 0.022
116 | AAGTGGGG | 0.1713 ± 0.001
117 | GTGCAGTA | 0.106 ± 0.039
118 | AATAAAAA | 0.258 ± 0.0034
119 | CCCAGCTC | -0.0772 ± 0.05
120 | ACAGTTAG | 0.074 ± 0.026
121 | CCGCCCCC | -0.261 ± 0.11
122 | CTTCGAAC | -0.115 ± 0.0046
123 | GCTGTATA | 0.25 ± 0.021
124 | TGGGGAAA | 0.306 ± 0.022
125 | TCATGCAA | 0.219 ± 0.014

Row | Sequence | PBM 8-mer E-score
126 | AATGAAGC | 0.0104 ± 0.028
127 | AATGACAA | 0.179 ± 0.025
128 | CCACGCGG | 0.448 ± 0.016
129 | GCCAGTAA | -0.116 ± 0.011
130 | CCACTGAA | -0.0273 ± 0.065
131 | AAAAGCTG | 0.272 ± 0.0057
132 | ACACAGTG | 0.0818 ± 0.048
133 | GGCACCAA | 0.0196 ± 0.084
134 | AGGGTATG | 0.178 ± 0.066
135 | CCCACCCC | 0.332 ± 0.046
136 | CACGCGGA | 0.357 ± 0.015
137 | AATATTAA | 0.33 ± 0.029
138 | AATCACGT | 0.254 ± 0.024
139 | ATTTTTAG | -0.0464 ± 0.14
140 | GGCCTCGA | -0.238 ± 0.045
141 | TAGACATA | 0.0769 ± 0.014
142 | GCCATTCC | -0.155 ± 0.069
143 | AAGCGCTA | 0.0638 ± 0.1
144 | AAGTCGAC | 0.0839 ± 0.081
145 | ACCTACAG | 0.0593 ± 0.044
146 | CCTCAAAG | -0.168 ± 0.0062
147 | AATAATGC | 0.143 ± 0.1
148 | ATGTGATA | 0.288 ± 0.051
149 | CCCTATCC | -0.0867 ± 0.098
150 | ACTGCCGC | -0.11 ± 0.0048

Row | Sequence | PBM 8-mer E-score
151 | AGTGGGGG | -0.0461 ± 0.0062
152 | ACCAAGAC | -0.0903 ± 0.027
153 | CGCTGGAG | -0.172 ± 0.023
154 | AATACAAG | 0.245 ± 0.086
155 | CCAGAAAA | -0.0128 ± 0.11
156 | CACCGATA | -0.0537 ± 0.018
157 | ATATGGAG | 0.127 ± 0.014
158 | ATACAAGC | 0.252 ± 0.076
159 | CCTGCCCG | -0.0476 ± 0.0022
160 | ACGTATAA | 0.125 ± 0.024
161 | CTTTCGGA | -0.125 ± 0.009
162 | CGGAATGA | -0.155 ± 0.06
163 | CGACCACC | -0.142 ± 0.0047
164 | CACACGCG | 0.281 ± 0.035
165 | ATATCCTA | 0.0987 ± 0.0053
166 | CTACATAA | 0.122 ± 0.021
167 | CTCACCAC | 0.0921 ± 0.082
168 | GCGCCTCC | 0.111 ± 0.079
169 | CGGTCGTC | -0.18 ± 0.017
170 | AACCACGA | 0.118 ± 0.035
171 | CAAATGTA | 0.188 ± 0.012
172 | ATATAGTC | 0.238 ± 0.069
